{"source": "PubChem BioAssay AID624416", "about": "(The Scripps Research Institute Molecular Screening Center, 2012)", "note": "About 1,500 (0.42%) of roughly 360,000 compounds were called active. Cut-off read from the data, not from the text of the source: active = inhibition above about 8.5%; inactive = the rest. Shown is part of a subset that was picked to be rich in actives."}
{"test_system": "HIV-1 gp120 / PG9 antibody interaction", "test": "small molecules engaging PG9 antibody – biochemical, TR-FRET, primary screen (AID 624416)", "conditions": "TR-FRET gp120-PG9 antibody binding; at 6.7 µM; hits give high values"}
{"smiles": "COC(=O)C1=C(C(=O)OC)C2C=C(C(C)C)C1C(=O)C2(C)O", "note": "(stereo not drawn)", "inhibition": "-0.26% (inactive)"}
{"smiles": "Cc1ccc2nc(-c3ccc(CN4CCC(n5cc(-c6ccccc6)[nH]c5=O)CC4)cc3)c(-c3ccccc3)nc2c1", "inhibition": "-0.32% (inactive)"}
{"smiles": "COCCCNc1nc2c(-c3cccc(C(F)(F)F)c3)nnn2c2ccccc12", "inhibition": "0.39% (inactive)"}
{"smiles": "COc1cccc(CNC(=O)[C@H]2CCCN2C(=O)[C@H]2CCCN2C(=O)c2cc(F)cc(F)c2)c1", "inhibition": "-0.29% (inactive)"}
{"smiles": "C=CC1=CCN(S(=O)(=O)C(C)(C)C)[C@@H]1CCO", "inhibition": "0.76% (inactive)"}
{"smiles": "CC(C)[C@H]1COCCS(=O)(=O)N1Cc1ccccc1-c1cccc2c1sc1ccccc12", "inhibition": "-1.17% (inactive)"}
{"smiles": "CCn1c(SCC(=O)Nc2cc(C)ccc2C)nnc1-c1cnccn1", "inhibition": "1.97% (inactive)"}
{"smiles": "COc1ccc(-c2csc(NC(=O)c3ccc(N4C(=O)CCC4=O)cc3)n2)cc1OC", "inhibition": "8.78% (active)"}
{"smiles": "COC(=O)c1c(-c2ccc(OC)cc2)c2c(c3c4cc(OC)ccc4n(S(=O)(=O)c4ccc(F)cc4)c13)C(=O)N(C)C2", "inhibition": "1.03% (inactive)"}
{"smiles": "Cc1[nH]c2ccccc2c1CC(=O)Nc1ccc(Nc2cccnc2)c(-c2cccc(Cl)c2)c1", "inhibition": "0.12% (inactive)"}
{"smiles": "O=C(CN1CCCCCC1)Nc1ccc(S(=O)(=O)N2CCCCC2)cc1", "inhibition": "-1.07% (inactive)"}
{"smiles": "Cc1cccc(NC(=O)Cc2ccc(Br)cc2)n1", "inhibition": "1.95% (inactive)"}
{"smiles": "COC(=O)C1=C(C)N(Cc2ccccc2C(F)(F)F)C(=NCc2ccc(OC)cc2)NC1c1cccc(C(F)(F)F)c1", "note": "(stereo not drawn)", "inhibition": "24.9% (active)"}
{"smiles": "CC(=O)N1C[C@@H](CO)[C@@H](N(C)C(=O)C(C)(C)C)C[C@H]1c1ccccc1Br", "inhibition": "0.03% (inactive)"}
{"smiles": "CC1(C)Cc2ccccc2/C(=C/C(=O)c2ccccc2)N1", "inhibition": "0.12% (inactive)"}
{"smiles": "CC(=O)C1=C(C)N(Cc2ccccc2)C(=S)NC1c1cccc(Br)c1", "note": "(stereo not drawn)", "inhibition": "-1.42% (inactive)"}
{"smiles": "COCc1cc(N2CCN(C(=O)OC(C)(C)C)C[C@@H]2C)ccc1N1CCN(Cc2ccccc2)[C@H](C)C1", "inhibition": "0.37% (inactive)"}
{"smiles": "Cc1cc(C)cc(NC(=O)C2CCCN(S(=O)(=O)c3ccc4[nH]c(=O)ccc4c3)C2)c1", "note": "(stereo not drawn)", "inhibition": "11.4% (active)"}
{"smiles": "Cc1ccc(-n2c(SCC(=O)NCCC3=CCCCC3)nc3n[nH]c(C)c3c2=N)cc1Cl", "inhibition": "35.7% (active)"}
{"smiles": "COc1ccc2ccccc2c1CNc1nnnn1C", "inhibition": "0.54% (inactive)"}
{"smiles": "COCCNC(=O)c1ccccc1-c1nc(-c2ccccc2Cl)no1", "inhibition": "-2.1% (inactive)"}
{"smiles": "O=C(CN1CCCSc2ccccc21)N1CCN(S(=O)(=O)c2cccc(F)c2)CC1", "inhibition": "-0.88% (inactive)"}
{"smiles": "CC(C)(C)n1nc(C2CC2)c(Br)c1NC(=O)c1ccccc1F", "inhibition": "0.97% (inactive)"}
{"smiles": "Cc1nc2nc(SCC(=O)c3ccccc3)[nH]c2cc1Br", "inhibition": "29.2% (active)"}
{"smiles": "CSc1ccc(Oc2cccc3c2S(=O)(=O)N([C@H](C)c2ccccc2)C[C@@H](COCc2ccccc2)O3)cc1C", "inhibition": "-0.66% (inactive)"}
{"smiles": "COCCCNC(=O)C[C@H]1C[C@@]2(C(=O)OC)C(=C[C@H](C(C)(C)C)O[C@@H]2C)N(Cc2ccc3c(c2)OCO3)C1=O", "inhibition": "0.35% (inactive)"}
{"smiles": "Cc1c(-c2ccccc2)nc(N)c(C#N)c1-c1cccs1", "inhibition": "12.2% (active)"}
{"smiles": "Cc1nnc(SCC(=O)NCc2cccs2)[nH]c1=O", "inhibition": "1.17% (inactive)"}
{"smiles": "COC(=O)C1=C(C)N(Cc2ccc(F)cc2)C(=S)NC1c1cccc(Cl)c1", "note": "(stereo not drawn)", "inhibition": "-0.02% (inactive)"}
{"smiles": "COc1cccc(CNC(=O)[C@H]2CCCN2C(=O)[C@H]2CCCN2C(=O)c2ccc(F)cc2)c1", "inhibition": "-1.74% (inactive)"}
{"smiles": "CC(=NNC(N)=O)c1ccc(Cl)c(-n2cccc2)c1", "inhibition": "0.53% (inactive)"}
{"smiles": "COC(=O)[C@]12C[C@H](CC(=O)NCc3ccccc3)C(=O)N(CCC3=CCCCC3)C1=C[C@H](C(C)(C)C)O[C@@H]2C", "inhibition": "-0.45% (inactive)"}
{"smiles": "CN1C(=O)C(Br)(Br)CC1c1cccnc1", "note": "(stereo not drawn)", "inhibition": "-0.49% (inactive)"}
{"smiles": "CN1CCCc2nc(-c3ccccc3)ccc21", "inhibition": "-1.37% (inactive)"}
{"smiles": "Cc1ccc(-n2c(SCC(=O)N3CCC(C(=O)O)CC3)nc3ccccc3c2=O)cc1C", "inhibition": "-0.77% (inactive)"}
{"smiles": "COc1ccccc1-c1ccc([C@@H]2C[C@H]3[C@H](CON3C)CN2S(=O)(=O)c2cc(Cl)cc(Cl)c2)cc1", "inhibition": "-0.23% (inactive)"}
{"smiles": "CC(C)CCNC(=O)c1cccnc1Sc1ccccc1", "inhibition": "-0.45% (inactive)"}
{"smiles": "Cn1c(=S)sc2ccc3ccccc3c21", "inhibition": "14.2% (active)"}
{"smiles": "Cc1c(C)n2c(SCC(=O)N3CCCC3)nnc2[nH]c1=O", "inhibition": "-1.7% (inactive)"}
{"smiles": "CSc1nnc(SCc2nc3sc(C(=O)O)c(C)c3c(=O)[nH]2)s1", "inhibition": "-1.42% (inactive)"}
{"smiles": "O=C(Nc1cccc(S(=O)(=O)Nc2ccc(Cl)cc2)c1)c1ccc2c(c1)OCCO2", "inhibition": "9.35% (active)"}
{"smiles": "O=C(NCc1ccccc1)[C@@H]1CCCN1C(=O)[C@H]1CCCN1C(=O)c1cccc(Cl)c1", "inhibition": "-0.83% (inactive)"}
{"smiles": "CCCCOCC1CN(CCCC)S(=O)(=O)c2c(Oc3ccc(F)cc3)cccc2O1", "note": "(stereo not drawn)", "inhibition": "-0.05% (inactive)"}
{"smiles": "Cc1nc(NC(=O)C(C)(C)C)sc1[N+](=O)[O-]", "inhibition": "-0.45% (inactive)"}
{"smiles": "CCOC(=O)c1c(C)[nH]c(C(=O)OCC(=O)c2ccc(OC)cc2OC)c1C", "inhibition": "9.16% (active)"}
{"smiles": "O=C(Nc1c(Br)cc2c(c1Br)Cc1cc([N+](=O)[O-])ccc1-2)C(Cl)Cl", "inhibition": "17.5% (active)"}
{"smiles": "Nc1ncnc2c1ncn2C1OC(CO)CC1O", "note": "(stereo not drawn)", "inhibition": "-0.46% (inactive)"}
{"smiles": "CC1CCCN(c2cccc3c2S(=O)(=O)N(Cc2ccc(F)cc2)[C@@H](C)[C@H](c2ccccc2)O3)C1", "note": "(stereo partly drawn)", "inhibition": "0.43% (inactive)"}
{"smiles": "O=C(Nc1ccn(Cc2ccccc2F)n1)c1ccc(COc2ccc(Cl)cc2Cl)o1", "inhibition": "1.3% (inactive)"}
{"smiles": "COC(=O)C1=C(C)N(Cc2cccc(C(F)(F)F)c2)C(=NCc2ccccc2)NC1c1ccc(Cl)cc1", "note": "(stereo not drawn)", "inhibition": "-1.36% (inactive)"}
{"smiles": "COc1ccc(NC(=O)N(C)C[C@@H]2OCCCC[C@@H](C)Oc3ccc(NC(=O)NC4CCCCC4)cc3C(=O)N([C@H](C)CO)C[C@@H]2C)cc1", "inhibition": "-0.95% (inactive)"}
{"smiles": "COC(=O)Cc1nnn2c1[C@H](C)[C@@H](OC)c1cc(Br)ccc1-2", "inhibition": "0.07% (inactive)"}
{"smiles": "COc1ccc(Cl)cc1NC(=O)CN1CCN(C(=O)N2CCOCC2)CC1", "inhibition": "1.73% (inactive)"}
